# The full list was thinned out, with hits kept by preference.
# IL-1B inflam inh = inhibitors of inflammasome signaling (IL-1 beta secretion) | THP-1 LPS/ATP IL-1B secretion, AlphaLISA, 16 h; active compounds read low | activity change, % at 57.5 µM | hit rate 4.7% among 360,000; in the data active = activity change below about -50%; inconclusive = mostly about -30% to -49%
#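 THP-1 cells pretreated 1 hr with compounds (up to 57.5 uM final), then stimulated with LPS (250 ng/mL final) plus ATP (1.25 mM final); secreted IL-1B measured by AlphaLISA after 16 hr, decreased signal indicating inhibition.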
# DT40 TDP1 no CPT = qHTS for Inhibitors of human tyrosyl-DNA phosphodiesterase 1 (TDP1): qHTS in cells in absence of CPT; DT40 Tdp1-/- hTDP1 cells, no CPT, ATP luminescence, 48 h; Potency, µM (titrated, usually from 46.2 µM), without a hit: at the highest dose activity change, negative = growth inhibition, hits mostly inhibitors; hit rate 15% among 420,000; note: potency is the fitted concentration of half-maximal effect; nearly all actives have a fitted effect of over 55% in size
#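 DT40 Tdp1-/-;hTDP1 cells, no CPT (DMSO vehicle only), 400 cells/well; compounds pin-transferred; ≥48 hr, 37 °C; CellTiter-Glo 30 min RT dark, luminescence read.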
# HT1080NT lethal = kills 2HG-producing HT-1080-NT fibrosarcoma cells. HT-1080-NT fibrosarcoma viability, CellTiter-Glo ATP luminescence, 48 h. Potency, µM (series often up to 46.1 µM), inactives show at the highest dose activity, negative = less viability, hits mostly cytotoxic. hit rate 1.6% among 360,000. AID 686970;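 note: NT is the 2HG producing partner of a matched IDH1 knockdown line; potency is the fitted concentration of half-maximal effect; 0% = DMSO-treated cells and -100% = media-only wells without cells; nearly all actives have a fitted effect of over 55% in size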
#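 Viability by CellTiter-Glo luminescence after 48 h compound exposure at 37C of HT-1080-NT cells (750/well, RPMI, 5% FBS). % activity scaled between DMSO wells and medium-only wells, then curve-fitted and categorized by curve class.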
# ALOX12 inh = inhibitors of human 12S-lipoxygenase ALOX12; P18054; Potency, µM (series often up to 108 µM), without a hit: top-dose activity change, negative = inhibition, hits mostly inhibitors; hit rate 1.1% among 580,000; purified 12hLO, xylenol orange hydroperoxide absorbance; note: potency is the fitted concentration of half-maximal effect
#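 Hydroperoxide product was detected by ferrous iron/xylenol orange as the 573 to 405 nm absorbance ratio. Arachidonic acid at 40 uM (final) was turned over for 30 min at room temperature by 150 nM human 12hLO, pH 7.0 Hepes buffer, after 15 min compound preincubation.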
# DT40 TDP1 CPT = growth inhibition of DT40 Tdp1-/-;hTDP1 cells with camptothecin (screen for TDP1 inhibitors). hit rate 12% among 420,000. chicken DT40 Tdp1-/-;hTDP1 cells + 20 nM CPT, ATP luminescence, 48 h. Potency, µM (doses to about 46.2 µM), without a hit: at the highest dose activity change, negative = growth inhibition, hits mostly inhibitors; note: potency is the fitted concentration of half-maximal effect; nearly all actives have a fitted effect of over 55% in size
#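 Chicken DT40 Tdp1-/- cells complemented with human TDP1, 400 cells/well, exposed to compounds plus 20 nM camptothecin for at least 48 h at 37 C; viability read as ATP content by CellTiter-Glo luminescence.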
# HT1080 IDH1KD tx = kills HT-1080 cells with IDH1 knockdown. AID 686971. HT-1080 IDH1 knockdown viability, ATP luminescence, 48 h. hit rate 2% among 360,000. Potency, µM (highest dose often 46.1 µM), without a hit: at the highest dose activity, negative = toxicity, most hits filed as cytotoxic;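 note: potency is the fitted concentration of half-maximal effect; 0% = DMSO wells and -100% = cell-free medium wells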
#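 After a 2 h attachment period, IDH1KD HT-1080 cells took pin-transferred compound for 48 h at 37 °C; ATP-based luminescence after 10 min room-temperature reagent incubation reported viability.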
# * marks the source's active call; other numbers are inactive results; ? = inconclusive; nt = no result given; ! = a repeat was not active; [ ] = remark or other dose. Unless noted, calls come from the whole dose curve; as a rule, active = well fitted curve in the direction sought with a large enough effect; inconclusive = small, poorly fitted or top-dose-only effect, or another doubt; inactive = no such curve, though single readings can be large; an effect the other way counts as inactive or inconclusive. Unless noted, % is set by controls: 0 for no effect and ±100 for the full control effect.
SMILES,IL-1B inflam inh,DT40 TDP1 no CPT,HT1080NT lethal,ALOX12 inh,DT40 TDP1 CPT,HT1080 IDH1KD tx
Cc1ccccc1OCC(=O)N1CCN(Cc2nc(N)c3ccccc3n2)CC1,nt,nt,nt,5%,nt,nt
Cc1cc(OCC(=O)N2CCC(C(=O)O)(c3ccccc3)CC2)c2c(C)cc(=O)oc2c1,2,21%,0%,16%,-11%,-1%
Cc1ccc2c(Cl)cc(Cl)c(OCC(=O)N(C(C)C)C(C)C)c2n1,0,18µM*,-18%,-5%,16µM*,-11%
Cc1ccc(NC(=O)c2ccc(C)c(S(=O)(=O)N3CCCCC3)c2)nc1,-8,?,-13%,-24%,-22%,-11%
O=c1c2ccccc2nc(/C=C/c2cccnc2)n1Cc1ccccc1,?,23µM*,?,?,?,?
NS(=O)(=O)c1ccc(CCNc2nn3c(-c4ccc(F)c(Cl)c4)cnc3s2)cc1,?,23µM*,?,-14%,16µM*,12µM*
O=C1CCC[C@@H]2[C@H]3CCCN4CCC[C@@H](CN12)[C@@H]34,nt,nt,nt,-13%[57.4 µM],nt,nt
O=C(c1cc(F)ccc1F)C1CCCN(Cc2cc(Cl)ccc2O)C1 (stereo not drawn),-11,?,-27%,-23%,?,?
Cn1nccc1CN1CCCC2(CC(c3cccnc3)=NO2)C1 (stereo not drawn),nt,nt,nt,12%[6.33 µM],nt,nt
CN(C)CC/C=C1/c2ccccc2Sc2ccc(Cl)cc21,-63*!,29µM*!,?,?,?,?
COc1cccc(C(=O)C2CCCN(Cc3cccc4c3OCO4)C2)c1 (stereo not drawn),4,?,-29%,-3%,?,-15%
CN(C)Cc1cn(C[C@H]2CC3CCN2C[C@@H]3C(=O)NCc2ccc3c(c2)OCO3)nn1 (stereo partly drawn),nt,nt,nt,0%[176 µM],nt,nt
CCCCNC(=O)C1CCCN(Cc2nc(-c3ccc(Cl)cc3)oc2C)C1 (stereo not drawn),nt,4.1µM*,nt,0%,6.5µM*,nt
COC(=O)c1cn(S(=O)(=O)c2ccccc2)c2ccccc12,-2,26µM*,-7%,0%,?,-5%
COc1ccccc1N1CCN(S(=O)(=O)c2ccc3c(c2)oc(=O)n3C)CC1,-12,?,3%,0%,-3%,2%
O=C1NC2(CN(CC3CC3)C2)Oc2ccccc21,nt,nt,nt,31%[176 µM],nt,nt
COC(=O)C1=C(c2ccc(F)cc2OCc2ccccc2)C[C@@H]2CC[C@H]1N2C(=O)NCc1cc(C)oc1C(F)(F)F,-18,?,0%,nt,21µM*,8%
O=C1NCN(c2ccccc2)C12CCN(C(c1cc3ccccc3o1)c1nnnn1-c1ccc3c(c1)OCCO3)CC2 (stereo not drawn),-22,23µM*,-22%,?,21µM*,-16%
C=CC[C@@H](CC(=O)N[C@H](CO)Cc1ccccc1)C(=O)NCCOC(=O)[C@@H](CC=C)Cc1ccc(F)cc1,21,?,-20%,?,29µM*,-4%
O=c1[nH]c2ccccc2n1C1CCN(C(CCc2ccccc2)c2nnnn2C2CCCC2)CC1 (stereo not drawn),-55*,16µM*,?,-25%,18µM*,?
C[C@]12CC[C@H]3[C@@H](CCC4=CC(=O)CC[C@@]43C)[C@@H]1CC[C@@H]2O,-21,-24%,?,1%,-22%,-4%
Cc1c(CCNS(=O)(=O)c2ccccc2)sc2nc(-c3ccc(Cl)cc3)nn12,nt,9.2µM*,nt,1%,7.3µM*,nt
Clc1ccc2c(c1)C(c1ccccc1Cl)=NCc1nnc(N3CCN(CCOc4ccccc4)CC3)n1-2,?,16µM*,?,-28%,21µM*,?
CCCCn1c(=O)c(C(=O)NC(C)c2ccccc2)c(O)c2ccccc21 (stereo not drawn),-6,?,15%,0%,?,17%
COc1ccc([C@@H]2CN(c3nccc(C)n3)[C@@H]3C4CCN(CC4)[C@@H]32)cc1,nt,nt,nt,48%,nt,nt

# From PubChem BioAssay
